# Data: publication PMC5540273 (PLoS ONE, 2017)
# Tested on: MARK2
# Conditions: concentration: 1 μM, replicates: in singlicate; n = 1
# 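Note: KINOMEscan kinase panel screen.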
row,SMILES,%Inh [%]
1,Cc1ccc(C(=O)NCC(N)=O)cc1-n1c(C)cc(OCc2ccc(F)cc2F)c(Br)c1=O,11
2,CCn1cnc2c(N)ncnc21 [GW345098],12
3,O=C(NCCNc1ccnc(Nc2ccc(F)cc2)n1)c1cc2ccccc2s1 [GSK1379874],0
4,Cc1cccc(-c2nc(-c3ccc(S(C)(=O)=O)cc3)sc2-c2ccncc2)c1,0
5,Cl.Oc1cccc(Nc2ccnc3cc(-c4ccncc4)ccc23)c1 [GW494601],0
6,O=C(NOCC1CC1)c1ccc(F)c(F)c1Nc1ccc(I)cc1Cl,6
7,N#Cc1ccc(-c2cc(-c3c[nH]nc3-c3ccccn3)ccn2)cc1 [GW693028],0
8,Cc1c2ccc(N(C)c3ccnc(Nc4cccc(S(N)(=O)=O)c4)n3)cc2nn1Cc1ccccc1.Cl.Cl [GW787226],0
9,CN1c2ccc(CNc3ccc(F)cc3)cc2-c2c(cnn2C)S1(=O)=O,0
10,CC(=O)Nc1ccc(COc2ccc(Nc3ccnc4cc(-c5ccccn5)ccc34)cc2)cc1.Cl [GW440148],0
11,COCCNC(=O)c1ccc(-c2cc(C(=O)NC3CC3)cc(F)c2C)cc1 [GW868318],0
12,Cl.Nc1ncnc2occ(-c3ccc(NC(=O)Nc4cc(C(F)(F)F)ccc4F)cc3)c12 [SB-707548],32
13,N#Cc1c(N2CCOCC2)sc(-c2ccn[nH]2)c1-c1ccc(Cl)cc1,0
14,COc1cc2ncn(-c3cc(OCc4sccc4Cl)c(C(N)=O)s3)c2cc1OC [GSK448459],0
15,CNc1ncnc2[nH]ncc12 [SKF-18355],14
16,O=C1Cc2cc(Nc3nc(NCc4cccc(S(=O)(=O)C(F)(F)F)c4)ncc3C(F)(F)F)ccc2N1,0
17,CC(C)Oc1ccc2c(-c3ccnc(Nc4ccc(N5CCN(C)CC5)cc4)n3)cnn2n1 [GW696155],72

row,SMILES,%Inh [%]
1,NCC(NC(=O)c1cc(-c2cn[nH]c2)c(-c2ccnc3[nH]ccc23)s1)c1ccccc1.O=C(O)C(F)(F)F.O=C(O)C(F)(F)F (stereo not drawn) [GSK1325775],25
2,CCc1ccnc(/C=C/c2n[nH]c3cc(Sc4ccccc4C(=O)NC)ccc23)c1,4
3,COc1ccc(COc2cc(-n3cnc4ccccc43)sc2C(N)=O)cc1 [GSK1024304],1
4,O=c1cc(N2CCOCC2)nc2n(Cc3cccc4ccccc34)ccn12 [GSK2333389],0
5,Nc1nc(-c2ccc3c(N)n[nH]c3c2)cc(N2CCCC2)n1 [GSK2227430],0
6,COc1ccc(S(=O)(=O)NC2CCN(c3cc(C)nc(Nc4cccc(C#N)c4)n3)CC2)cc1.O=C(O)C(F)(F)F [GSK1653539],12
7,Fc1ccc(-c2nn3c(OCC(F)(F)F)cccc3c2-c2ccncc2)cc1 [GW514784],0
8,Nc1nccc(-c2c(-c3ccc(F)cc3)ncn2C2CCN(CC(F)(F)F)CC2)n1 [SB-236560],0
9,NS(=O)(=O)CCc1cccc(Nc2nccc(-c3c(-c4cccc(NC(=O)c5c(F)cccc5F)c4)nn4ccccc34)n2)c1 [GSK336735],0
10,O=C(NCCNc1ccnc(Nc2ccc(F)cc2)n1)Nc1ccccc1F [GSK1379880],0
11,Cc1ccc(NC(=O)c2ccnc(N3CCN(C)CC3)c2)cc1-c1ccc(C(=O)NCC2CC2)cc1 [GW775604],0
12,O=c1cc(N2CCOCC2)nc2n(Cc3cccc(Cl)c3Cl)c(C3CC3)nn12 [GSK2358994],0
13,c1ccc(-c2cc(-c3c[nH]nc3-c3ccccn3)ccn2)cc1 [GW576604],0
14,COc1ccc(CNC(=O)NC2CCN(c3ccnc(Nc4ccc(OC)cc4)n3)C2)cc1 (stereo not drawn) [GSK1379727],0
15,C[C@@H](Oc1cc(-n2cnc3ccc(NC(=O)NC(C)(C)C)cc32)sc1C(N)=O)c1ccccc1Cl [GSK346294],0
16,CN(C1=C(c2ccccc2)C(=O)NC1=O)c1ccccc1 [SB-334860],3

# Tested on: MARK3
# Conditions: concentration: 1 μM, replicates: in singlicate; n = 1
row,SMILES,%Inh [%]
1,Cc1ccc(C(=O)NCC(N)=O)cc1-n1c(C)cc(OCc2ccc(F)cc2F)c(Br)c1=O,10
2,CCn1cnc2c(N)ncnc21 [GW345098],4
3,O=C(NCCNc1ccnc(Nc2ccc(F)cc2)n1)c1cc2ccccc2s1 [GSK1379874],0
4,Cc1cccc(-c2nc(-c3ccc(S(C)(=O)=O)cc3)sc2-c2ccncc2)c1,0
5,Cl.Oc1cccc(Nc2ccnc3cc(-c4ccncc4)ccc23)c1 [GW494601],0
6,O=C(NOCC1CC1)c1ccc(F)c(F)c1Nc1ccc(I)cc1Cl,0
7,N#Cc1ccc(-c2cc(-c3c[nH]nc3-c3ccccn3)ccn2)cc1 [GW693028],0
8,Cc1c2ccc(N(C)c3ccnc(Nc4cccc(S(N)(=O)=O)c4)n3)cc2nn1Cc1ccccc1.Cl.Cl [GW787226],49
9,CN1c2ccc(CNc3ccc(F)cc3)cc2-c2c(cnn2C)S1(=O)=O,0
10,CC(=O)Nc1ccc(COc2ccc(Nc3ccnc4cc(-c5ccccn5)ccc34)cc2)cc1.Cl [GW440148],8
11,COCCNC(=O)c1ccc(-c2cc(C(=O)NC3CC3)cc(F)c2C)cc1 [GW868318],25
12,Cl.Nc1ncnc2occ(-c3ccc(NC(=O)Nc4cc(C(F)(F)F)ccc4F)cc3)c12 [SB-707548],26
13,N#Cc1c(N2CCOCC2)sc(-c2ccn[nH]2)c1-c1ccc(Cl)cc1,27
14,COc1cc2ncn(-c3cc(OCc4sccc4Cl)c(C(N)=O)s3)c2cc1OC [GSK448459],0
15,CNc1ncnc2[nH]ncc12 [SKF-18355],35
16,O=C1Cc2cc(Nc3nc(NCc4cccc(S(=O)(=O)C(F)(F)F)c4)ncc3C(F)(F)F)ccc2N1,19
17,CC(C)Oc1ccc2c(-c3ccnc(Nc4ccc(N5CCN(C)CC5)cc4)n3)cnn2n1 [GW696155],77

row,SMILES,%Inh [%]
1,NCC(NC(=O)c1cc(-c2cn[nH]c2)c(-c2ccnc3[nH]ccc23)s1)c1ccccc1.O=C(O)C(F)(F)F.O=C(O)C(F)(F)F (stereo not drawn) [GSK1325775],0
2,CCc1ccnc(/C=C/c2n[nH]c3cc(Sc4ccccc4C(=O)NC)ccc23)c1,3
3,COc1ccc(COc2cc(-n3cnc4ccccc43)sc2C(N)=O)cc1 [GSK1024304],5
4,O=c1cc(N2CCOCC2)nc2n(Cc3cccc4ccccc34)ccn12 [GSK2333389],22
5,Nc1nc(-c2ccc3c(N)n[nH]c3c2)cc(N2CCCC2)n1 [GSK2227430],0
6,COc1ccc(S(=O)(=O)NC2CCN(c3cc(C)nc(Nc4cccc(C#N)c4)n3)CC2)cc1.O=C(O)C(F)(F)F [GSK1653539],0
7,Fc1ccc(-c2nn3c(OCC(F)(F)F)cccc3c2-c2ccncc2)cc1 [GW514784],0
8,Nc1nccc(-c2c(-c3ccc(F)cc3)ncn2C2CCN(CC(F)(F)F)CC2)n1 [SB-236560],0
9,NS(=O)(=O)CCc1cccc(Nc2nccc(-c3c(-c4cccc(NC(=O)c5c(F)cccc5F)c4)nn4ccccc34)n2)c1 [GSK336735],6
10,O=C(NCCNc1ccnc(Nc2ccc(F)cc2)n1)Nc1ccccc1F [GSK1379880],0
11,Cc1ccc(NC(=O)c2ccnc(N3CCN(C)CC3)c2)cc1-c1ccc(C(=O)NCC2CC2)cc1 [GW775604],10
12,O=c1cc(N2CCOCC2)nc2n(Cc3cccc(Cl)c3Cl)c(C3CC3)nn12 [GSK2358994],0
13,c1ccc(-c2cc(-c3c[nH]nc3-c3ccccn3)ccn2)cc1 [GW576604],0
14,COc1ccc(CNC(=O)NC2CCN(c3ccnc(Nc4ccc(OC)cc4)n3)C2)cc1 (stereo not drawn) [GSK1379727],0
15,C[C@@H](Oc1cc(-n2cnc3ccc(NC(=O)NC(C)(C)C)cc32)sc1C(N)=O)c1ccccc1Cl [GSK346294],0
16,CN(C1=C(c2ccccc2)C(=O)NC1=O)c1ccccc1 [SB-334860],0
